{"source": "PubChem BioAssay AID2284192", "about": "(EPA ToxCast)", "note": "Calls of active or inactive are those of the source. The calls were made as follows: active = hit-call score of the fitted dose curve at least 0.9, where 1 is the maximum; inactive = score below 0.9.", "data": [{"target": "human Opioid Receptor mu (MOP) Agonism, OPRM1 (gene 4988) (UniProt P35372)", "sequence (P35372 whole entry, looked up)": "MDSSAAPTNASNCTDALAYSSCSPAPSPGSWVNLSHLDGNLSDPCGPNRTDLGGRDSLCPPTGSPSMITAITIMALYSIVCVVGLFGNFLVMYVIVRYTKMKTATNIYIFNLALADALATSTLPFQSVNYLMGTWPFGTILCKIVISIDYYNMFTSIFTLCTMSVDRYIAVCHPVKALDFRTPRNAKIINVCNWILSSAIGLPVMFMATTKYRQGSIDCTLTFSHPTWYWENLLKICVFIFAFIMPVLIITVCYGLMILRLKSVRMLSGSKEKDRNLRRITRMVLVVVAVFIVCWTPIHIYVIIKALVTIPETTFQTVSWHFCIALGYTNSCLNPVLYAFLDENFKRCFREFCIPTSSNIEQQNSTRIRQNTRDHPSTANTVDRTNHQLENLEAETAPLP", "assay": "ERF_FR_GPCR_hOPRM1: Eurofins (ERF) G Protein-Coupled Receptor (GPCR) Radioligand Binding LeadHunter Assay for human Opioid Receptor mu (MOP) Agonism", "protocol": "ERF_FR_GPCR_hOPRM1 is a biochemical, single-readout assay that uses extracted gene-proteins in a cell-free assay. Measurements were taken 2 hour after chemical dosing in a 96-well plate. See mu (MOP) Human Opioid GPCR Binding (Agonist Radioligand) Assay, Cerep.ERF_FR_GPCR_hOPRM1 is an assay component calculated from the ERF_FR_GPCR_hOPRM1 assay. It is designed to measure radioligand binding using a type of binding reporter as detected by scintillation counting with radiometry technology.Data from the assay component ERF_FR_GPCR_hOPRM1 was analyzed at the assay endpoint, ERF_FR_GPCR_hOPRM1, in the positive analysis fitting direction relative to DMSO as the negative control and baseline of activity. Using a type of binding reporter, gain-of-signal activity can be used to understand changes in binding as they relate to gene OPRM1. To generalize the intended target to other relatable targets, this assay endpoint is annotated to the gpcr intended target family, where the subfamily is opioid.\nHuman cells are incubated for 60 minutes at room temprature with [3H]DAMGO ligand (0.1 nM) and DAMGO as control inhibitor. Test Sample Requirements: Minimum for 1) Screen: 60 ul of 10 mM stock -OR- 1 mg (pre-weighed) for 10 uM final testing. 2) Dose Response: 90 ul of 10 mM stock -OR- 1 mg (pre-weighed) for a top concentration at 10 uM.", "values": [{"smiles": "O=C(/C=C/c1ccc(O)cc1)CC(=O)/C=C/c1ccc(O)cc1", "AC50": "419 nM (active)"}]}]}
